Experimental data: PubChem BioAssay (Tox21)
Results filed as inconclusive are left out. A call without a number means that no potency is given here. A number with no mark means an inactive call. The source made the active and inactive calls. Calls follow the shape of the dose curve; as a rule, active = well fitted cell-killing curve with a large enough effect in the repeat runs; inconclusive = weak or mixed curves, or effect the other way; inactive = no such curve, though single readings can be large or run the other way.

assay: qHTS assay to identify small molecule agonists of the RXR signaling pathway - cell viability counter screen (AID 1159529); conditions: RXR-alpha-bla HEK293T viability, CellTiter-Glo, 16 h; series mostly up to 76.8 µM; also: nearly all actives have a fitted effect of over 50% in size
Outline: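 Compounds dissolved in DMSO were pinned onto HEK 293T cells carrying a beta-lactamase reporter under RXR-alpha control and incubated 16 hr. Cytotoxicity was then quantified by CellTiter-Glo luminescence.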
Potency is read from the fitted curve at half-maximal effect.

| Structure (SMILES) | Potency | activity change, negative = cytotoxicity |
| --- | --- | --- |
| CCO[Si](C)(C)OCC | inactive |  |
| C=CC(C)C#N (centres undefined) | inactive |  |
| COc1cccc(O)c1 | inactive |  |
| CCOCOCC | inactive |  |
| Cc1cnccn1 | inactive |  |
| COc1ccccc1OCCNCC(O)COc1cccc2[nH]c3ccccc3c12 (centres undefined) | 19 µM (active) |  |
| Clc1cc(Cl)c(-c2c(Cl)c(Cl)cc(Cl)c2Cl)cc1Cl | inactive |  |
| Cn1cccc1 | inactive |  |
| O=C1OC(=O)c2ccc3c4c(ccc1c24)C(=O)OC3=O | inactive |  |
| CCCCCCCCCCCCN(CCO)CCO | 24.4 µM (active) |  |
| Cc1c(-c2ccc(O)cc2)n(Cc2ccc(OCCN3CCCCCC3)cc2)c2ccc(O)cc12 | 26.8 µM (active) |  |
| CCCCCCCCC(C)=O | inactive |  |
| CC1=CP(=O)(c2ccccc2)CC1 (centres undefined) | inactive |  |
| O=S(=O)(O)c1cc(S(=O)(=O)O)c2ccc3c(S(=O)(=O)O)cc(S(=O)(=O)O)c4ccc1c2c43 |  | -4.37% [at 15.8 µM] |
| CCCCCCCC(=O)OCC | inactive |  |
| CCN(CC)c1cccc(C)c1 | inactive |  |
| CCCCCCCCCCCCCCCCCO |  | -0.179% [at 15.8 µM] |

| Structure (SMILES) | Potency | activity change, negative = cytotoxicity |
| --- | --- | --- |
| Cc1cccc(N(C)C)c1 | inactive |  |
| CN1CN(C)CN(C)C1 | inactive |  |
| CC1=CCC(=O)O1 | inactive |  |
| CC(=O)OC1CCCCC1 | inactive |  |
| CCC(C)C(=O)OC (centres undefined) | inactive |  |
| C#CC(O)CCC (centres undefined) | inactive |  |
| CC(C)=CCCC(C)CCOC(=O)C(C)C (centres undefined) | inactive |  |
| CCCCCCCOC(=O)c1ccccc1C(=O)OCCCCCCC | inactive |  |
| CS(C)(=O)=O | inactive |  |
| CCc1ccc(C)nc1 | inactive |  |
| CC1CCCCC1 | inactive |  |
| O=c1cccc[nH]1 | inactive |  |
| CCOC(=O)CC(C)O (centres undefined) | inactive |  |
| CN(C)CCN1CCOCC1 | inactive |  |
| CCOC(=O)CN | inactive |  |
| CC1(C)C(=O)N(CO)C(=O)N1CO | inactive |  |
| CCOB(OCC)OCC | inactive |  |
